# Counter-ions that a name gives are not always drawn. Among all 5,800 compounds or so, about 620 (11%) showed activity. Only a selection was taken, and actives are over-represented in it overall. A number with no mark means an inactive call.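 The calls were made as follows: active = score above a cut-off or among the top three wells of a plate; in these data no inactive exceeds 0.85.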
# Tested on: primary human hepatic stellate cells (donor 1)
# Test: scaled lipid accumulation score (0 = DMSO-like, 1 = nortriptyline-like); higher = stronger HSC inactivation (lipid re-accumulation), active = hit call of the paper
# Conditions: 48 h
# [1] = library stock concentration: 3.33 mM
# [2] = library stock concentration: 80 uM
# [3] = library stock concentration: 400 uM
# [4] = library stock concentration: 10 mM
# [5] = library stock concentration: 2 mM
# [6] = library stock concentration: 1 mM
structure (smiles),measurement,setting,value
Clc1ccc(C2(c3ccc(-c4cn[nH]c4)cc3)CCNCC2)cc1 [listing 1 of 3 here],scaled lipid accumulation score,[1],1.22 (active)
Clc1ccc(C2(c3ccc(-c4cn[nH]c4)cc3)CCNCC2)cc1 [listing 2 of 3 here],scaled lipid accumulation score,[2],0.375
same,scaled lipid accumulation score,[3],0.622
same,scaled lipid accumulation score,[4],0.425
Clc1ccc(C2(c3ccc(-c4cn[nH]c4)cc3)CCNCC2)cc1 [listing 3 of 3 here],scaled lipid accumulation score,[5],0.95 (active)
same,scaled lipid accumulation score,[4],1.16 (active)
C[n+]1ccccc1C=NO [Pralidoxime mesylate],scaled lipid accumulation score,[4],0.016
O=C1C2CC3CC1CC(O)(C3)C2,scaled lipid accumulation score,[4],0.163
"N[C@H](C(=O)O)[C@H]1C[C@@H]1C(=O)O [(2S,1'S,2'S)-2-(carboxycyclopropyl)glycine]",scaled lipid accumulation score,[4],0.17
CCOC(=O)C1=C(C)NC(C)=C(C(=O)OC)C1c1cccc(Cl)c1Cl (configuration not stated) [Felodipine] [listing 1 of 2 here],scaled lipid accumulation score,,0.05
same,scaled lipid accumulation score,[1],≤ 0
same,scaled lipid accumulation score,library stock concentration: 5.2 mM,0.028
same,scaled lipid accumulation score,[4],≤ 0
CCO/C(O)=C1\C(COCCN)=NC(C)=C(C(=O)OC)C1c1ccccc1Cl (configuration not stated),scaled lipid accumulation score,[4],1.38 (active)
CCO/C(O)=C1\C(C)=NC(c2ccccc2)=C(C(=O)OCc2ccc([N+](=O)[O-])cc2)C1C#Cc1ccccc1 (configuration not stated),scaled lipid accumulation score,[4],≤ 0
CCOC(=O)C1=C(COCCN)NC(C)=C(C(=O)OC)C1c1ccccc1Cl (configuration not stated) [Amlodipine besylate],scaled lipid accumulation score,library stock concentration: 3.5 mM,≤ 0
CCOC(=O)C1=C(C)NC(C)=C(C(=O)OC)C1c1cccc(Cl)c1Cl (configuration not stated) [Felodipine] [listing 2 of 2 here],scaled lipid accumulation score,[4],0.931 (active)
COC(=O)C1=C(C)NC(C)=C(C(=O)OCCSc2ccccc2)C1C (configuration not stated),scaled lipid accumulation score,[4],0.111
same,scaled lipid accumulation score,library stock concentration: 13.8 mM,0.203
CCCC(=O)OCOC(=O)C1=C(C)NC(C)=C(C(=O)OC)C1c1cccc(Cl)c1Cl (configuration not stated) [Clevidipine Butyrate],scaled lipid accumulation score,[1],≤ 0
same,scaled lipid accumulation score,[4],≤ 0
CCOC(=O)C1=C(COCCN)NC(C)=C(C(=O)OC)C1c1ccccc1Cl.O=S(=O)(O)c1ccccc1 (configuration not stated) [Amlodipine besylate],scaled lipid accumulation score,[4],1.02 (active)
CCOC(=O)C1=C(COCCN)NC(C)=C(C(=O)OC)C1c1ccccc1Cl (configuration not stated) [Amlodipine],scaled lipid accumulation score,[1],0.492
same,scaled lipid accumulation score,library stock concentration: 4.9 mM,≤ -0.006
same,scaled lipid accumulation score,[4],0.33
NC(=O)OCC(O)COc1ccc(Cl)cc1 (configuration not stated) [Chlorphensin carbamate],scaled lipid accumulation score,,≤ 0
CCOc1c2c(c(OCC)c3ccccc13)C(=O)N(c1ccc(CC(=O)NS(=O)(=O)c3ccccc3)cc1)C2,scaled lipid accumulation score,[6],≤ 0
CCCCC/C=C\C/C=C\C/C=C\C/C=C\CCCCNC(=O)c1ccc(O)cc1,scaled lipid accumulation score,[6],≤ 0
"CCCCC(C)CC(O)/C=C/C1C(O)CC(O)C1CCCCCCC(=O)O (stereo not drawn) [17,20-dimethyl Prostaglandin F1.alpha.]",scaled lipid accumulation score,[6],≤ 0
Nc1cccc2c1CN(C1CCC(=O)NC1=O)C2=O (configuration not stated) [Lenalidomide],scaled lipid accumulation score,[2],0.004
same,scaled lipid accumulation score,[3],0.005
same,scaled lipid accumulation score,[5],≤ -0.001
same,scaled lipid accumulation score,[4],≤ -0.001
Nc1cccc2c1CN(C1CCC(=O)NC1=O)C2=O (configuration not stated) [Lenalidomide (CC-5013)],scaled lipid accumulation score,[1],0.003
same,scaled lipid accumulation score,[4],≤ 0
Nc1nc2[nH]cnc2c(=S)[nH]1 [Thioguanine],scaled lipid accumulation score,[4],≤ 0
same,scaled lipid accumulation score,library stock concentration: 12 mM,≤ 0
O=C(NCCCCCCNC(=O)ON=C1CCCCC1)ON=C1CCCCC1,scaled lipid accumulation score,[4],0.062
same,scaled lipid accumulation score,library stock concentration: 12.7 mM,0.056
CNC(=O)c1ccc(Nc2cc(Nc3ccccc3S(=O)(=O)C(C)C)c3cc[nH]c3n2)nc1,scaled lipid accumulation score,[2],0.027
same,scaled lipid accumulation score,[3],0.02
same,scaled lipid accumulation score,[5],0.04
same,scaled lipid accumulation score,[4],≤ 0
Cc1coc2c1C(=O)C(=O)c1c-2ccc2c(C)cccc12 [Tanshinone I],scaled lipid accumulation score,[1],≤ 0
same,scaled lipid accumulation score,[4],≤ 0
CCCCC/C=C\C/C=C\C/C=C\C/C=C\CCCC(=O)O [Arachidonic Acid],scaled lipid accumulation score,[6],≤ 0
"CCCCC/C=C\C/C=C\C/C=C\C/C=C\CCCC(=O)O [Arachidonic acid (20:4, n-6)]",scaled lipid accumulation score,[6],≤ -0.021
Cc1ccc(C(=O)Nc2cccc(C(F)(F)F)c2)cc1-c1ccc2nc(NCCN3CCOCC3)ncc2c1 [listing 1 of 2 here],scaled lipid accumulation score,[4],1.34 (active)
COc1ccc(N(C(=O)Oc2cc(C(=O)Nc3cccc(C(F)(F)F)c3)ccc2C)c2ccnc(Nc3ccc(N4CCN(C)CC4)cc3)n2)c(OC)c1,scaled lipid accumulation score,[2],0.07
same,scaled lipid accumulation score,[3],0.248
same,scaled lipid accumulation score,[5],0.495
same,scaled lipid accumulation score,[4],0.396
Cc1ccc(C(=O)Nc2cccc(C(F)(F)F)c2)cc1-c1ccc2nc(NCCN3CCOCC3)ncc2c1 [listing 2 of 2 here],scaled lipid accumulation score,[3],≤ -0.005
same,scaled lipid accumulation score,[5],0.748
CCCCCC(=O)/C=C/C=O [4-oxo-2-Nonenal],scaled lipid accumulation score,[6],≤ 0
COc1ccc(-c2cc(=O)c3c(O)cc(O)cc3o2)cc1 [Acacetin],scaled lipid accumulation score,,≤ 0
same,scaled lipid accumulation score,[4],≤ -0.027
Cc1cc(Nc2ncc(Cl)c(Nc3ccccc3S(=O)(=O)C(C)C)n2)c(OC(C)C)cc1C1CCNCC1 [Ceritinib],scaled lipid accumulation score,[2],0.312
same,scaled lipid accumulation score,[3],0.357
same,scaled lipid accumulation score,[5],0.663
same,scaled lipid accumulation score,[4],≤ 0
Cc1cc(Nc2ncc(Cl)c(Nc3ccccc3S(=O)(=O)C(C)C)n2)c(OC(C)C)cc1C1CCNCC1,scaled lipid accumulation score,[1],0.582
same,scaled lipid accumulation score,[4],0.131
O=C1Nc2ccccc2/C1=C\c1c(Cl)[nH]c2ccccc12,scaled lipid accumulation score,[2],≤ -0.001
same,scaled lipid accumulation score,[3],≤ -0.001
same,scaled lipid accumulation score,[5],≤ -0.001
same,scaled lipid accumulation score,[4],0.116
O=C1Nc2ccc(Br)cc2/C1=C/c1cc2c([nH]1)CCCC2 [VEGF Receptor 2 Kinase Inhibitor II],scaled lipid accumulation score,[1],0.454
CN(C)S(=O)(=O)c1ccc2c(c1)/C(=C/c1cc3c([nH]1)CCCC3)C(=O)N2 [listing 1 of 3 here],scaled lipid accumulation score,[6],0.413 (active)
CN(C)S(=O)(=O)c1ccc2c(c1)/C(=C/c1cc3c([nH]1)CCCC3)C(=O)N2 [listing 2 of 3 here],scaled lipid accumulation score,[4],0.958 (active)
COc1cc(OC)c(C=C2C(=O)Nc3ccccc32)c(OC)c1,scaled lipid accumulation score,[1],≤ 0
same,scaled lipid accumulation score,[4],≤ 0
CN(C)S(=O)(=O)c1ccc2c(c1)/C(=C/c1cc3c([nH]1)CCCC3)C(=O)N2 [listing 3 of 3 here],scaled lipid accumulation score,[1],0.613
"CCCCC[C@H](O)CC[C@@H]1[C@@H](CCCCCCC(=O)O)[C@@H](O)C[C@H]1O [13,14-dihydro Prostaglandin F1.alpha.]",scaled lipid accumulation score,[6],≤ 0
NCc1c[nH]c(=S)n1C1CCc2c(F)cc(F)cc2C1 [(R)-Nepicastat HCl],scaled lipid accumulation score,[1],≤ 0
same,scaled lipid accumulation score,[4],0.361
CC(=NNC(=S)N1CCC1)c1ccccn1,scaled lipid accumulation score,[1],0.164
same,scaled lipid accumulation score,[4],0.375
CCCCC1(C2CCCC2)Cc2cc(OCC(=O)O)c(Cl)c(Cl)c2C1=O (stereo in doubt) [R(+)-Butylindazone],scaled lipid accumulation score,[4],0.139
CN(CC(=O)N(Cc1ccc(C2CCCCC2)cc1)c1ccc(C(=O)O)cc1)S(=O)(=O)c1c(F)c(F)c(F)c(F)c1F,scaled lipid accumulation score,[1],≤ -0.009
same,scaled lipid accumulation score,[4],0.483
CCCCC[C@H](O)/C=C/[C@@H]1[C@@H](C/C=C\CCCC(=O)N(C)C)[C@@H](O)C[C@H]1O [Prostaglandin F2.alpha. dimethyl amide],scaled lipid accumulation score,[6],≤ 0
CC(COc1ccccc1)N(CCCl)Cc1ccccc1 (configuration not stated) [Phenoxybenzamine],scaled lipid accumulation score,library stock concentration: 16.5 mM,≤ -0.012
CC(C)N(CCC(=O)c1ccc2ccccc2c1)Cc1ccccc1.Cl [listing 1 of 2 here],scaled lipid accumulation score,[4],1.1 (active)
CC(C)NCC(O)c1ccc2ccccc2c1 (configuration not stated) [Pronethalol HCl],scaled lipid accumulation score,library stock concentration: 8.7 mM,0.224
CC(C)N(CCC(=O)c1ccc2ccccc2c1)Cc1ccccc1.Cl [listing 2 of 2 here],scaled lipid accumulation score,[4],0.966 (active)
CC(C)NCC(O)c1ccc2ccccc2c1 (configuration not stated) [Pronetalol hydrochloride],scaled lipid accumulation score,[4],0.107
CC(COc1ccccc1)N(CCCl)Cc1ccccc1 (configuration not stated) [Phenoxybenzamine HCl],scaled lipid accumulation score,[1],≤ 0
same,scaled lipid accumulation score,library stock concentration: 6.6 mM,0.025
same,scaled lipid accumulation score,[4],≤ 0
C=CC(=O)c1ccc2ccccc2c1,scaled lipid accumulation score,[4],0.015
CC(C)NCC(O)c1ccc2ccccc2c1 (configuration not stated) [Pronethalol hydrochloride],scaled lipid accumulation score,,0.369
same,scaled lipid accumulation score,[4],0.221
CC(COc1ccccc1)N(CCCl)Cc1ccccc1 (configuration not stated) [Phenoxybenzamine hydrochloride],scaled lipid accumulation score,,0.065
same,scaled lipid accumulation score,library stock concentration: 5.9 mM,≤ 0
CC(COc1ccccc1)N(CCCl)Cc1ccccc1 (configuration not stated) [Dibenzyline],scaled lipid accumulation score,[4],0.174
CC(C)N(CCC(=O)c1ccc2ccccc2c1)Cc1ccccc1,scaled lipid accumulation score,[1],0.613
same,scaled lipid accumulation score,[4],0.619
CCCCCCCCCCCCCCCCOC[C@H](COP(=O)([O-])OCCCCCC[N+](C)(C)C)OC(C)=O [Hexanolamino PAF C-16],scaled lipid accumulation score,[6],≤ 0
Cc1ccc(-n2[nH]c(C)c(N=Nc3cccc(-c4cccc(C(=O)O)c4)c3O)c2=O)cc1C [Eltrombopag],scaled lipid accumulation score,[1],0.081
same,scaled lipid accumulation score,[4],0.077
COc1cccc2cc(-c3nc([C@H]4CC[C@H](C(=O)O)CC4)n4ncnc(N)c34)[nH]c12,scaled lipid accumulation score,[2],≤ 0
same,scaled lipid accumulation score,[3],0.061
same,scaled lipid accumulation score,[5],≤ 0
same,scaled lipid accumulation score,[1],0.043
same,scaled lipid accumulation score,[4],≤ 0
C[C@H]1C[C@@H]2[C@H]([C@@H](O)C[C@@]3(C)[C@H]2CC[C@]3(O)C(=O)COC(=O)CCC(=O)O)[C@@]2(C)C=CC(=O)C=C12 [Methylprednisolone sodium succinate],scaled lipid accumulation score,library stock concentration: 4 mM,0.015
N#CSc1cc(SC#N)c(N)nc1N,scaled lipid accumulation score,[1],0.46
same,scaled lipid accumulation score,[4],0.53
NC(Cn1ccc(=O)c(O)c1)C(=O)O (configuration not stated) [Mimosine],scaled lipid accumulation score,,≤ 0
same,scaled lipid accumulation score,[4],≤ 0
CCCCC[C@H](O)/C=C/[C@H]1CC[C@H](O)[C@@H]1CCCCCCC(=O)O [11-deoxy Prostaglandin F1.alpha.],scaled lipid accumulation score,[6],≤ 0

# From the supplement of paper PMC9135407
